This note sets out measurements from paper PMC7862700, “An all-to-all approach to the identification of sequence-specific readers for epigenetic DNA modifications on cytosine”.

Test in all cases: DAPPL (digital affinity profiling via proximity ligation, sequencing); 10 mM Tris-HCl pH 7.5, 50 mM NaCl, 1 mM DTT, 4% glycerol, room temperature, 30 min; GST-TFs on glutathione beads, 16-mer random dsDNA library, 0.1% formaldehyde crosslink after washing; high values mean tight binding
Details in all cases: protein: recombinant; tags: N-terminal GST; dsDNA, one strand shown

One experiment concerns the target T1, GABPA (Homo sapiens, UniProt Q06546 1-454).
T1 sequence: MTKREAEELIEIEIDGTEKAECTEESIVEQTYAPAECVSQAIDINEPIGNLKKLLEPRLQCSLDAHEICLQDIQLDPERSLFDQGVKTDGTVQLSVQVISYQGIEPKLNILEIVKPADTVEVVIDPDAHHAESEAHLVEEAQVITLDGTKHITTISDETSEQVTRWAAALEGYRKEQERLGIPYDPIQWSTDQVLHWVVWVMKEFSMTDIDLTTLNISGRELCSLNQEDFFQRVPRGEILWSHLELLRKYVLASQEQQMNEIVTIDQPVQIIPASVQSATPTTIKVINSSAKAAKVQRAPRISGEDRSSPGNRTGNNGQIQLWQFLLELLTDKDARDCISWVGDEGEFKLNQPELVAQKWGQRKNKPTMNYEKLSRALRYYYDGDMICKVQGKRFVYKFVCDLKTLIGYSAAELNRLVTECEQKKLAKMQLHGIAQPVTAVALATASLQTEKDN
In a few lines:
(§1)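 Each value of binding signal is a hexamer's read frequency for a factor divided by the same hexamer's frequency in the tag-only sample. Barcoded, bead-captured GST fusions of human transcription factors made in yeast were pooled with that sample and incubated with 200 nmole of a random double-stranded 16-mer DNA library in Tris/NaCl/DTT/glycerol buffer at room temperature for 30 min. Washing, 0.1% formaldehyde crosslinking, proximity ligation, PCR and Illumina NextSeq500 sequencing followed.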

A further experiment deals with T2, ERG (Homo sapiens, UniProt P11308 1-479).
T2 sequence: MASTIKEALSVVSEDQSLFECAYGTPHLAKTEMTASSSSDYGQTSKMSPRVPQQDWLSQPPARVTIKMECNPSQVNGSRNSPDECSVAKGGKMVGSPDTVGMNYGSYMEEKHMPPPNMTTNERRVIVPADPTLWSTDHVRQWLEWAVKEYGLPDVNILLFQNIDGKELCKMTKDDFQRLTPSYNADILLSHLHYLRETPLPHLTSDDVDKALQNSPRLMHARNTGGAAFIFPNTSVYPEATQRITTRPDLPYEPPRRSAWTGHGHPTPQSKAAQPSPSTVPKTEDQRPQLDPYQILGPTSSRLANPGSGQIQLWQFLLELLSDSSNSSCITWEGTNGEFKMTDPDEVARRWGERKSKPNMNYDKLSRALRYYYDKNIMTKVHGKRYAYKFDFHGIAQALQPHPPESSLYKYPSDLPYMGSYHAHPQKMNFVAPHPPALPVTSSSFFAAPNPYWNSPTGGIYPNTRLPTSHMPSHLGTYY
Put shortly:
as §1

Another experiment addresses ELF1 (Homo sapiens, UniProt P32519 1-619). In a few lines:
as §1

The target in the next experiment is T3, EHF (Homo sapiens, UniProt Q9NZC4 1-300).
T3 sequence: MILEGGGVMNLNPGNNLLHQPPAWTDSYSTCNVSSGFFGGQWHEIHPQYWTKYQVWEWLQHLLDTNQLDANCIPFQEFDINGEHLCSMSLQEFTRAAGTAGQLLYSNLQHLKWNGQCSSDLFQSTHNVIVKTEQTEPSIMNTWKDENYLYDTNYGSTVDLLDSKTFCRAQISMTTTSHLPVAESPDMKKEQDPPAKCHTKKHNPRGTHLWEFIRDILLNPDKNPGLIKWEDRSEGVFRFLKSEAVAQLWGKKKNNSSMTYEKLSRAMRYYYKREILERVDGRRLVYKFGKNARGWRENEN
Put shortly:
as §1

Another experiment concerns the target SPIB (Homo sapiens, UniProt Q01892 1-262). Put shortly: as §1
A further experiment deals with ETV5 (Homo sapiens, UniProt P41161 1-510). In a few lines:
as §1

In a further experiment the target is T4, SPIC (Homo sapiens, UniProt Q8N5J4 1-248).
T4 sequence: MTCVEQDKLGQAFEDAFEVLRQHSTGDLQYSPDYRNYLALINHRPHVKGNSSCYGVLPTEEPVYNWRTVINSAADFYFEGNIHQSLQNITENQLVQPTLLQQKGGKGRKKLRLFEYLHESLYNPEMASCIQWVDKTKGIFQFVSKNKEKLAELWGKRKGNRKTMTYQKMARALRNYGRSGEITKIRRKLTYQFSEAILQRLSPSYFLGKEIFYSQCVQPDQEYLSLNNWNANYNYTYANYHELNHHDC
In a few lines: as §1

The target of another experiment is T5, ELF3 (Homo sapiens, UniProt P78545 1-371).
T5 sequence: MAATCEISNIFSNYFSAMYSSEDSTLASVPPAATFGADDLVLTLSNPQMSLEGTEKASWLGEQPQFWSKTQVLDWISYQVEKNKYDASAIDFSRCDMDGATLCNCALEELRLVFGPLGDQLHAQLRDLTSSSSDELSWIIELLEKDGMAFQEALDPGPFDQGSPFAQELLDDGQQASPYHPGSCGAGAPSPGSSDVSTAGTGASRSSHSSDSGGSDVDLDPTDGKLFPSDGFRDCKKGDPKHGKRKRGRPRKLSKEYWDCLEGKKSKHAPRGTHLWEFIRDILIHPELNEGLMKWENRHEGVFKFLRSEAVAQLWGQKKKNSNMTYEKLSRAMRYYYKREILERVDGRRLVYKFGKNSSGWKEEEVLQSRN
In a few lines:
as §1

Another experiment concerns the target ETV1 (Homo sapiens, UniProt P50549 1-477). Put shortly: as §1
The target in a further experiment is T6, ERF (Homo sapiens, UniProt P50548 1-548).
T6 sequence: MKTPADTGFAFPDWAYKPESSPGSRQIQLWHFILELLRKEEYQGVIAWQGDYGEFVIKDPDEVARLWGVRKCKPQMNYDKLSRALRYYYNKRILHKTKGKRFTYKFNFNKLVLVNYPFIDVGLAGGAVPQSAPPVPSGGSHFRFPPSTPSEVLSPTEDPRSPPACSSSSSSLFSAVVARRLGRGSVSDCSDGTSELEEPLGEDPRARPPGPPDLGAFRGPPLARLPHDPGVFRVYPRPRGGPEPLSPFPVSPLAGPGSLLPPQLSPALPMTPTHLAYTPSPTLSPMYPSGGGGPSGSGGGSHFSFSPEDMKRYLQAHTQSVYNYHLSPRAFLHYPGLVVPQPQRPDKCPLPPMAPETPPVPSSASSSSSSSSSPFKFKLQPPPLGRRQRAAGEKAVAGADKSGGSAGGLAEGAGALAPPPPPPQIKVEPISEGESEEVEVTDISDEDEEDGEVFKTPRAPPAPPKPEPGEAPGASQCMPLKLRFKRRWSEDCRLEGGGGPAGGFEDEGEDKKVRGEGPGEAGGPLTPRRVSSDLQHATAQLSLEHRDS
In a few lines:
as §1

A further experiment addresses T7, ETV3L (Homo sapiens, UniProt Q6ZN32 1-361).
T7 sequence: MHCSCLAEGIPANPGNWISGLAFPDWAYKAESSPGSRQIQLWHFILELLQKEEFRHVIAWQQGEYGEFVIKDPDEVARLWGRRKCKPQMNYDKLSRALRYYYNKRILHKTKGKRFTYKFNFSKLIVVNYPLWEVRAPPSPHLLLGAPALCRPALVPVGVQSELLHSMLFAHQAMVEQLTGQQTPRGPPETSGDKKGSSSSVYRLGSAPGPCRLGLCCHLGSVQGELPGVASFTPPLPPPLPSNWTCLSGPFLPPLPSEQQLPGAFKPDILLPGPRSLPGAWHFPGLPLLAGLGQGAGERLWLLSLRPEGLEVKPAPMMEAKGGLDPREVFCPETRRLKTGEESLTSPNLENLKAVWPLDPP
In a few lines:
as §1

Another experiment has as its target T8, ETS2 (Homo sapiens, UniProt P15036 1-469).
T8 sequence: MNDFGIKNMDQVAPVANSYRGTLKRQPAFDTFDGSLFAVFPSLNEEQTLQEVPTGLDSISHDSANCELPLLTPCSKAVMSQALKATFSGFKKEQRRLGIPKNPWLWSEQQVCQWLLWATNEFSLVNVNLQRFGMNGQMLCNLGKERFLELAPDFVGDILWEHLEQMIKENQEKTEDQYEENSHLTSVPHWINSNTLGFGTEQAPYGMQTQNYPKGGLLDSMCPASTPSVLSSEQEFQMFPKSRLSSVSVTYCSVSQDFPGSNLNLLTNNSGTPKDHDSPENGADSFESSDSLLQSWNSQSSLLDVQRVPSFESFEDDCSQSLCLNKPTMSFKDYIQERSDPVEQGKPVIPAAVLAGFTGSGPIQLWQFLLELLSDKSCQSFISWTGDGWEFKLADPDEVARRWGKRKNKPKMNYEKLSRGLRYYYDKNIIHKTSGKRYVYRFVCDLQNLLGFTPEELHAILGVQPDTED
In a few lines: as §1

The target of another experiment is T9, ETV7 (Homo sapiens, UniProt Q9Y603 1-341).
T9 sequence: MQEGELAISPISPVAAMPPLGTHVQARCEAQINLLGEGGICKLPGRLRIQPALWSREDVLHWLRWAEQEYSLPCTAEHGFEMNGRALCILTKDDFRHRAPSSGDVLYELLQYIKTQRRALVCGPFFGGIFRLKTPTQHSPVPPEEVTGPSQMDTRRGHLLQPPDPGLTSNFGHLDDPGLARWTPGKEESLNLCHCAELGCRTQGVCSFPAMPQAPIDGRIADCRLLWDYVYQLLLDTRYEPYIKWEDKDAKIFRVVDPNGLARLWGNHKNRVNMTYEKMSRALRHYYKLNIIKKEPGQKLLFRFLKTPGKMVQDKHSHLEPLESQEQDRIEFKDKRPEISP
In a few lines: as §1

Another experiment concerns the target ETV6 (Homo sapiens, UniProt P41212 1-452). Put shortly: as §1

Chain of SPIB (Q01892 whole entry): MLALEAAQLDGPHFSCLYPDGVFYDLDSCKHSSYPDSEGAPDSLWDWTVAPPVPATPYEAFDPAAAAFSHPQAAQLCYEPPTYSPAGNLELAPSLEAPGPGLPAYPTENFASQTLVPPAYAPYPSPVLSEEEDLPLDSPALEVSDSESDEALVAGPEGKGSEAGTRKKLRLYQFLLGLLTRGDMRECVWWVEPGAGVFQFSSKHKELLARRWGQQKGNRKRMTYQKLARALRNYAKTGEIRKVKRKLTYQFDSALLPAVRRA
Chain of ETV6 (P41212 whole entry): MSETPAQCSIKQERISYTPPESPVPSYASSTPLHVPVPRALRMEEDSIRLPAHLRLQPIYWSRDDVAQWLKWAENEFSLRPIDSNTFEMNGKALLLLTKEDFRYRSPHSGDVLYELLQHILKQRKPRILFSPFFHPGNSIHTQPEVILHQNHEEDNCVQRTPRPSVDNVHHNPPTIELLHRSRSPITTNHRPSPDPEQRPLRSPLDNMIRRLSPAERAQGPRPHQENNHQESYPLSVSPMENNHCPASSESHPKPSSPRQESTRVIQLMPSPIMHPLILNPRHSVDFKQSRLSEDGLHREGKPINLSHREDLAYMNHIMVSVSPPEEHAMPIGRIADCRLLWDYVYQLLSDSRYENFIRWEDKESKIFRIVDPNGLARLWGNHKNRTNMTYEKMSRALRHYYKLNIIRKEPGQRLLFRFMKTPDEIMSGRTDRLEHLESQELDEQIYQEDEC
Chain of ETV1 (P50549 whole entry): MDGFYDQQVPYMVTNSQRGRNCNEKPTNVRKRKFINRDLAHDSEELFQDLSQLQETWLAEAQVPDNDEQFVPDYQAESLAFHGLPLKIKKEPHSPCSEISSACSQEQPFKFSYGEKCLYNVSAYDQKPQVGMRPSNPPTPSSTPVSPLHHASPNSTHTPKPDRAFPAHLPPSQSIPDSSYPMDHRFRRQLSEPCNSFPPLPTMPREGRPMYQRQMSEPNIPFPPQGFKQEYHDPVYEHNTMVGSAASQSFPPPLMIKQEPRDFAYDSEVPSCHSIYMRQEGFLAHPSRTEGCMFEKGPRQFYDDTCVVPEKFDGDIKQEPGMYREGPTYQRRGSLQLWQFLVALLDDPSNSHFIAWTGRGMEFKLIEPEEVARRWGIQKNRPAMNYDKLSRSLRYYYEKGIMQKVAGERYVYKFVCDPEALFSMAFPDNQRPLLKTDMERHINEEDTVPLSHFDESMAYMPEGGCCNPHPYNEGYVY
Chain of ELF1 (P32519 whole entry): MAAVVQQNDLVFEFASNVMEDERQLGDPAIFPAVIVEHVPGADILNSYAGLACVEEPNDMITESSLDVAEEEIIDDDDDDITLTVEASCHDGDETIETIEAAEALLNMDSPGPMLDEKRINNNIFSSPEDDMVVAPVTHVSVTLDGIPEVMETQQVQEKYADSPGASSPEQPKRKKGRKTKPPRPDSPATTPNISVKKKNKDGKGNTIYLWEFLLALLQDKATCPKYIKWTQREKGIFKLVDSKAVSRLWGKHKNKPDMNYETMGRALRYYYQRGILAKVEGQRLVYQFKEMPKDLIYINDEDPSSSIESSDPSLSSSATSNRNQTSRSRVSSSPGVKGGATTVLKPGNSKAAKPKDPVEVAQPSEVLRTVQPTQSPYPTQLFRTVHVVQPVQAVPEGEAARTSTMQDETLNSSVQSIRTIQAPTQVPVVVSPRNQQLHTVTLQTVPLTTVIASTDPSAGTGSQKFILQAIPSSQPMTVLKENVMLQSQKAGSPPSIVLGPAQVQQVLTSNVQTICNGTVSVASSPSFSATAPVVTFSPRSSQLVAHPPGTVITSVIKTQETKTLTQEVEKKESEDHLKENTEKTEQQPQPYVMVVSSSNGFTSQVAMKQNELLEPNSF
Chain of ETV5 (P41161 whole entry): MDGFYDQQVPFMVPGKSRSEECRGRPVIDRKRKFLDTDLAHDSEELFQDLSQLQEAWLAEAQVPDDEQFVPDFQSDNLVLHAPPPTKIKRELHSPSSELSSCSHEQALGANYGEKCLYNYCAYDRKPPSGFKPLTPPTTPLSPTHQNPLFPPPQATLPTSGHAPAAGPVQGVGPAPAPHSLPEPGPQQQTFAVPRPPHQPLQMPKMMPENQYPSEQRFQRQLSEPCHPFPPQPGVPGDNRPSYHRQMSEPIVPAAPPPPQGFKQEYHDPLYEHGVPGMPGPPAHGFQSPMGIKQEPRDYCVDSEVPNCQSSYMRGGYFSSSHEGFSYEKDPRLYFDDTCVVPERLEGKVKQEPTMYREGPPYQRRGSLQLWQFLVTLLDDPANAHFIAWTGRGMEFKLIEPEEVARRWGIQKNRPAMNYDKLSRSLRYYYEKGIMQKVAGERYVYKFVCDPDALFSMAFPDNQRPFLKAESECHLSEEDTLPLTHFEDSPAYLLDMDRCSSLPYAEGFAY

For the sequence ATAGGC, the binding signal was 1.01 fold enrichment (6-mer frequency, TF over GST control) in the experiment with GABPA; 1.01 fold enrichment (6-mer frequency, TF over GST control) with ERG; 1.03 fold enrichment (6-mer frequency, TF over GST control) with ELF1; 1.04 fold enrichment (6-mer frequency, TF over GST control) with EHF; 1.11 fold enrichment (6-mer frequency, TF over GST control) with SPIB; 1.1 fold enrichment (6-mer frequency, TF over GST control) with ETV5. Moreover, the binding signal with SPIC is 1.06 fold enrichment (6-mer frequency, TF over GST control); with ELF3 it was 1.07 fold enrichment (6-mer frequency, TF over GST control); in the experiment with ETV1, 1.01 fold enrichment (6-mer frequency, TF over GST control); with ERF, 1.04 fold enrichment (6-mer frequency, TF over GST control); with ETV3L, 1.02 fold enrichment (6-mer frequency, TF over GST control); in the experiment with ETS2 it was 1.01 fold enrichment (6-mer frequency, TF over GST control). The binding signal with ETV7 is 1.01 fold enrichment (6-mer frequency, TF over GST control); with ETV6, 1.04 fold enrichment (6-mer frequency, TF over GST control).
